The list is not random: actives were taken first. Their share in the collection is about 7.9%.
SW480 rereplic = inducers of DNA re-replication in SW480 colon cancer cells; SW480 DNA re-replication, Hoechst DNA content imaging, 48 h; Potency, µM (top dose mostly 46.1 µM), without a hit: top-dose re-replication activation, most hits filed as activators; 1.8% of 340,000 active; further: % of control where 0% means no effect; nearly all actives have a fitted effect of over 55% in size
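DNA re-replication was detected as more nuclei of elevated Hoechst intensity after 48 hr exposure to compound (23 nL pinned per well of 250 cells).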
HT1080 IDH1KD tx = HT-1080 IDH1 knockdown cell toxicity (counter line); HT-1080 IDH1 knockdown viability, ATP luminescence, 48 h; Potency, µM (doses to about 46.1 µM), for the others: top-dose activity, negative = toxicity, actives largely listed as cytotoxic; 2% of 360,000 active; AID 686971;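 further: 0% = DMSO wells and -100% = cell-free medium wells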
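Assay cells: HT-1080 with IDH1 knockdown, 750 per well, RPMI/5% FBS. Exposure: 48 h at 37 °C following 2 h pre-incubation. Read: CellTiter-Glo luminescence; fitted concentration-response, curve class assigned.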
KB-V1 MDR tox = kills drug-selected multidrug resistant KB-V1 cells. KB-V1 MDR cells viability, CellTiter-Glo, 72 h. Potency, µM (top dose mostly 46.1 µM), hits mostly cytotoxic. 3.4% of 400,000 active; further: on the % scale 0 is the no-effect control and ±100 the full control effect; nearly all actives have a fitted effect of over 60% in size
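Cytotoxicity toward P-gp-expressing KB-V1 cells was determined as loss of CellTiter-Glo luminescence after 72 h at 37 degrees C. Compounds were tested in quantitative HTS format across a concentration range, with curves fitted to normalized data.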
KB-3-1 cytotox = KB-3-1 parental cell cytotoxicity; KB-3-1 viability, CellTiter-Glo ATP luminescence, 72 h; 1.4% of 400,000 active; AID 1347075; Potency, µM (series often up to 46.1 µM), actives largely listed as cytotoxic; further: on the % scale 0 is the no-effect control and ±100 the full control effect; nearly all actives have a fitted effect of over 60% in size
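KB-3-1 parental drug-naive adenocarcinoma cells in DMEM/10% FBS, incubated 72 h at 37 C with pin-transferred compounds across a concentration series. Viability by CellTiter-Glo luminescence; concentration-response curves fitted after normalization.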
MCF10A rereplic = DNA re-replication induction in MCF 10a cells; MCF 10A DNA re-replication, Hoechst nuclear intensity, 48 h; 2.9% of 350,000 active; Potency, µM (top dose mostly 46.1 µM), inactives show at the top dose activity, positive = re-replication, actives largely listed as activators; AID 624296; further: % of control where 0% means no effect; nearly all actives have a fitted effect of over 50% in size
HT1080-NT tox = kills 2HG-producing HT-1080-NT fibrosarcoma cells; HT-1080-NT fibrosarcoma viability, CellTiter-Glo ATP luminescence, 48 h; Potency, µM (titrated, usually from 46.1 µM), for inactives: top-dose activity, negative = less viability, most hits filed as cytotoxic; 1.6% of 360,000 active;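 further: NT is the 2HG producing partner of a matched IDH1 knockdown line; 0% = DMSO-treated cells and -100% = media-only wells without cells; nearly all actives have a fitted effect of over 55% in size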
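Read-out is CellTiter-Glo luminescence after 10 minutes at room temperature, following 48 hours' compound treatment of HT-1080-NT cells (750 cells/well, RPMI, 5% FBS, 37 degrees C).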
Numbers without * were called inactive; i = inactive; ? = inconclusive; . = no result shown; ! = not confirmed by another sample. The call rests on the fitted dose curve; in most records, active means well fitted curve in the direction sought with a large enough effect; inconclusive means small, poorly fitted or top-dose-only effect, or another doubt; inactive means no such curve, though single readings can be large; an effect the other way counts as inactive or inconclusive. Potency means the concentration at half of the fitted maximal effect.

SMILES | SW480 rereplic | HT1080 IDH1KD tx | KB-V1 MDR tox | KB-3-1 cytotox | MCF10A rereplic | HT1080-NT tox
O=C(COC(=O)c1ccc(O)cc1O)NC1CCCCCC1 | -4.2% | 0.0% | i | i | 4.0% | -1.8%
COc1ccc(NC(=O)C(=O)N2N=C(C(C)C)CC2(O)C(F)(F)F)cc1 (configuration not stated) | ? | 8.91µM* | i | i | ? | ?
COc1ccc(NC(=O)Cc2ccc(-c3ccccc3)cc2)cn1 | ? | 23.1µM* | 13µM* | ? | ? | 9.2µM*
COc1ccc(CNCCCSc2ncccn2)cc1OC | -0.4% | -5.4% | i | i | 1.6% | -3.2%
CCOc1ccc(NC(=O)Cn2cnc3sc(C)c(S(=O)(=O)N4CCN(c5ccccc5OC)CC4)c3c2=O)cc1 | . | . | i | i | . | .
C/C(=N/Nc1nc(C)cc(-c2ccccc2)n1)c1ccco1 | 12.3% | ? | 16.4µM* | i | -0.2% | -6.2%
Cc1cccc(-n2cnc3cc(C(=O)NCCN4CCOCC4)ccc32)c1 | . | 15.2% | ? | i | . | 5.2%
COc1ccc(NC(=O)/C(Cl)=C(/Cl)S(=O)Cc2ccc(Cl)cc2)cn1 (configuration not stated) | ? | 0.92µM* | 5.8µM* | 7.31µM* | ? | 1.3µM*
CS/C(=N\S(=O)(=O)c1cccs1)NC(=O)CSc1nc2ccccc2s1 | -5.5% | -1.8% | i | i | 11.6µM*! | -6.9%
Cc1cc(C)n(-c2ccc(C(=O)Nc3sccc3C(N)=O)cc2)n1 | -4.7% | ? | 29.1µM* | ? | ? | -22.5%
Cc1ccc(O)c(NC(=O)c2cc(C)no2)c1 | -1.1% | 2.1% | i | i | 5.6% | -15.0%
COc1ccc(C(=O)NN/C=C/C(=O)c2ccc(Br)cc2)cc1 | . | -26.4% | i | i | . | -17.8%
CC(=O)Nc1ccc(NC(=O)c2ncoc2-c2ccco2)cc1 | . | . | i | i | . | .
CCOc1cc(/C=C2\CCn3c2nc2cc(Cl)ccc2c3=O)ccc1O | 10.3µM* | -10.7% | i | i | 13µM* | -9.1%
Cc1ccccc1N1CCN(c2ncnc3scc(-c4cccs4)c23)CC1 | 20.6% | -15.6% | ? | ? | ? | 2.9%
[N-]=[N+]=NC[C@H](Cc1ccccc1)N1CC[C@@H](NC(=O)OCc2ccccc2)CCC1=O | 28.0% | -5.7% | i | i | 20.0% | -7.4%
CC(=O)c1cccc(NC(=S)NC(=O)c2ccccc2Br)c1 | -2.7% | 5.6% | 20.6µM* | i | 8.5% | -4.7%
COc1cccc(/C=C/C(=O)c2cccc([N+](=O)[O-])c2)c1OC | ? | ? | ? | i | ? | 23.1µM*
COc1ccc(/C=N/NC(=S)NCc2ccccc2)cc1OC | -6.9% | -1.3% | 20.6µM* | i | -20.9% | 0.6%
COc1nc(N(c2ccccc2)c2ccccc2)nc(-n2ccnc2)n1 | -4.7% | -16.7% | ? | i | 16.4µM* | -17.4%
CC(=O)c1ccc(N2C(=O)N(Cc3ccc(F)cc3)c3ccccc3S2(=O)=O)cc1 | . | . | i | i | . | .
CCOC(=O)c1cnc(-n2nc(C)cc2C)nc1Oc1ccc(C#N)cc1 | -6.5% | 5.0% | i | i | -2.4% | 13.3%
CC(C)(C)NC(=O)c1ccnc(C(C)(C)C)c1 | -15.5% | 1.8% | i | i | -1.8% | -4.1%
Cc1cccc(Nc2nc(NC(C)C)nc(Oc3ccc(=O)n(C)n3)n2)c1 | -18.7% | -25.6% | 8.2µM* | i | -3.5% | 0.1%
COCc1cc(C)nc(OCC(=O)N/N=C/c2ccc(OC)c(OC)c2)c1C#N | 9.7% | -8.9% | i | i | ? | -5.7%
SMILES | SW480 rereplic | HT1080 IDH1KD tx | KB-V1 MDR tox | KB-3-1 cytotox | MCF10A rereplic | HT1080-NT tox
CCN1CCN(c2ccc(NC(=O)c3ccc(F)cc3)cc2Cl)CC1 | 18.2% | 7.7% | i | ? | ? | 17.0%
COc1cccc(N2CCN(CC(=O)Nc3nc4c(s3)CC(C)CC4)CC2)c1 (configuration not stated) | -0.9% | -23.1% | 18.4µM* | i | -1.6% | -9.1%
CCN(CC)CCNc1ccc(C)c2sc3ccc(O)cc3c(=O)c12 | ? | ? | 4.61µM* | ? | 4.7% | -22.9%
CCN(CC)c1ccc(S(=O)(=O)N2CCOCC2)cc1NC(=O)COC(=O)c1cccnc1SC | -48.5% | 4.0% | i | i | 12.0% | -1.0%
N#Cc1c(Nc2ccc(Cl)cc2)s[nH]c1=O | ? | ? | i | i | 18.4µM* | -5.7%
CCOC(=O)N1CCC(NC(=O)CCc2c(C)nc3c(c(C)nn3C(C)(C)C)c2C)CC1 | 8.1% | ? | 3.66µM* | ? | 4.0% | ?
O=C(O)COc1ccc(/C=C/C(=O)c2ccc3ccccc3c2)cc1 | 14.5% | ? | i | ? | 18.4µM* | ?
Oc1ccc(C[C@H]2CNC(=S)N2C[C@H]2CCCN2C[C@H](Cc2ccccc2)N2C[C@H](Cc3ccc(O)cc3)N(CC3CCCCCC3)C2=S)cc1 | . | 18.4µM* | i | ? | . | 29.1µM*
CC1(C(=O)NCc2ccccc2)CSCC(=O)N1CCc1c[nH]c2ccccc12 (configuration not stated) | . | -1.5% | i | i | . | -29.7%
CCOC(=O)Cn1nnnc1C(C(C)C)N(Cc1cccs1)Cc1cc2cc(C)ccc2[nH]c1=O (configuration not stated) | -15.0% | -27.9% | 11.2µM* | ? | ? | -21.4%
Cc1ccc(N2C(N)=NC(N)=NC2(C)C)c(C)c1 | 1.4% | 20.6µM* | i | i | 5.7% | ?
Cc1ccc(-c2csc3ncnc(-n4nnc5ccccc54)c23)cc1 | -4.2% | -9.6% | ? | ? | 6.2% | -5.8%
O=C(Cc1ccc(NC(=O)C2CCN(C(=O)C3CC3)CC2)cc1)Nc1cccc(C(=O)N2CCCC2)c1 | -14.7% | 10.6% | i | i | -1.7% | -0.4%
COc1cc(C(=O)n2nc(-c3ccco3)nc2NCc2ccc(Cl)cc2)cc(OC)c1OC | . | . | i | i | . | .
c1ccc(CNc2nc(-c3ccccc3)nc3ccccc23)cc1 | 1.1% | ? | ? | i | 8.9% | -26.5%
